Source: PubChem BioAssay (Broad Institute)
The list is not random: actives were taken first. Their share in the collection is about 2.1%.
NSD2 HMT inh: inhibitors of human histone methyltransferase NSD2; O96028; NSD2 peptide methylation, AlphaScreen, 120 min; inhibition, % at 12.5 µM; 0.54% of 310,000 active; AID 743445; in the data active = inhibition above about 50%
Env fusion inh: blocks HIV Env-driven cell-cell fusion; HeLa-JRFL Env/CEM21 cell fusion, luciferase; inhibition, % at 12.3 µM; 1.1% of 360,000 active; AID 651610;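 active = mean replicate inhibition score of at least 50 and every replicate individually at or above 50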;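 note: 0% = plate neutral controls and 100% = maraviroc near 300 nM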
PGC1a acetyl inh: PGC1a acetylation modulation, inhibitor mode | U2OS PGC1a acetylation, AlphaScreen anti-acetyl-lysine; with virally co-expressed GCN5 acetyltransferase | inhibition, % at 15.6 µM | 0.17% of 350,000 active;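 active = every replicate shows inhibition of at least 40%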;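 note: 0% = neutral control wells and 100% = positive control wells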
INS-1E GSIS act: GLuc luminescence reporter in INS-1E cells, primary screen for activators of glucose-dependent secretion of insulin | INS-1E GLuc reporter insulin secretion, 2-3 h | activation, % at 16.6 µM | 0.61% of 370,000 active;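 active = lowest replicate activation of at least 40%, so every replicate reaches that level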;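 note: 0% = median of neutral control wells and 100% = median of IBMX positive control wells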
MLL AF4-AF9 inh: MLL-AF4/AF9 protein interaction inhibition. P42568. AlphaScreen, biotin-AF4 peptide binding to FLAG-AF9. inhibition, % at 10 µM. 0.47% of 350,000 active. AID 651704;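 active = every replicate reaching a set inhibition limit, whatever the replicate mean, cut at about 25% in these data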;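 note: 0% = plate neutral control median and 100% = total signal loss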
* = called active by the depositor; i = inactive; u = inconclusive; x = no result given; [ ] = remark or other dose.

SMILES	NSD2 HMT inh	Env fusion inh	PGC1a acetyl inh	INS-1E GSIS act	MLL AF4-AF9 inh
c1cncc(CNc2ncnc3ccc(-c4ccoc4)cc23)c1	x	47	55*	x	6
O=C(O)c1ccccc1NS(=O)(=O)c1ccc(N/N=C/c2ccc(O)c(O)c2)c([N+](=O)[O-])c1	116*	2	x	-14	5
O=C(Cc1ccccc1)N[C@@H]1C=C[C@H](CC(=O)N2CCCCC2)O[C@@H]1CO	x	57*[16.7 µM]	10	-1	-14
Cc1ccc(N2CC(C(=O)Nc3cccc(C(=O)NC4CC4)c3)CC2=O)cc1 (centres undefined)	0	x	-3	-18	3
CCn1c(COc2ccc(Cl)cc2)nnc1SCc1nc2ccccc2[nH]1	1	114*	27	x	x
CCN(CC)S(=O)(=O)c1ccc(OC)c(NC(=O)Cn2cnc3c2c(=O)n(C)c(=O)n3C)c1	-2	4	x	4	0
O=C(Nc1cc(C(F)(F)F)ccc1Cl)C(Sc1n[nH]c(=O)[nH]c1=O)c1ccccc1 (centres undefined)	1	16	-3	-21	4
Cc1ccc(Cn2ncc3c(N4CCN(Cc5ccc(Cl)cc5)CC4)ncnc32)cc1	1	96*	0	x	x
CCCCN(Cc1ccccc1)S(=O)(=O)c1cc(Br)cc2c1N(C(C)=O)C(C)C2 (centres undefined)	1	63*	5	x	x
CCCCc1nn(-c2cc(Cl)ccc2OC)c2c1C(=O)CC(C)(C)C2	x	57*	-17	-15	-5
Cc1ccc(C)c(N2CCN(C(=O)CSc3ccsc3[N+](=O)[O-])CC2)c1	-1	18	-9	-27	x
CN(C)c1ccc(NC(=O)CCCCCn2nnc3ccccc3c2=O)cc1	2	1	2	0	0
O=C(CCl)Nc1ccc(Oc2cnc3ccccc3n2)cc1	-1	55*	x	x	x
COc1ccc(/C=N/NC(=O)CCn2c3ccccc3c3ccccc32)cc1OC	-3	14	x	54*	3
C[C@@H]1CCCCO[C@@H](CN(C)CC2CCCCC2)[C@@H](C)CN([C@H](C)CO)C(=O)c2cc(NC(=O)CCCN(C)C)ccc2O1	x	-17[16.7 µM]	1	9	u
Cc1ccc(Oc2nnc(-c3cccs3)c3ccccc23)cc1C	-2	1	x	-6	x
C[C@H]1CCCCO[C@H](CN(C)Cc2ccc(C(F)(F)F)cc2)[C@@H](C)CN([C@@H](C)CO)C(=O)c2cc(NC(=O)Nc3ccc4c(c3)OCO4)ccc2O1	x	60*[16.7 µM]	4	-10	2
Nn1c(-c2ccccc2)cc(-c2ccccc2)cc1=O	x	-3	-3	67*	1
COCC(=O)N(C)C[C@H]1Oc2ncc(C#Cc3ccccc3OC)cc2C(=O)N([C@H](C)CO)C[C@H]1C	x	-4[16.7 µM]	1	12	-4
CC(C)(C)c1ccc(C(=O)Nc2ccc(CN3CCS(=O)(=O)CC3)cc2)cc1	-1	-2	6	-6	-3
O=P(OC1CCCCC1)(OC1CCCCC1)C(O)c1ccccc1 (centres undefined)	0	61*	5	x	x
Cn1cnc(C(=O)N2CCN(c3ccccc3)CC2)c1C(=O)N1CCN(c2ccccc2)CC1	x	29	9	-2	-40
CCC(C)N(CCNC(=O)c1ccc2c(c1)NC(=O)c1ccccc1S2)C1CCCCC1 (centres undefined)	8	79*	2	-43	12
C[C@H](CO)N1C[C@H](C)[C@H](CN(C)S(=O)(=O)c2ccc(F)cc2)Oc2ccc(NS(=O)(=O)c3ccc(Cl)cc3)cc2CC1=O	x	59*[16.7 µM]	13	-10	0
COc1ccccc1-c1nc2cc3ccccc3cc2nc1-c1ccccc1	-2	24	x	-9	26*
SMILES	NSD2 HMT inh	Env fusion inh	PGC1a acetyl inh	INS-1E GSIS act	MLL AF4-AF9 inh
Cc1ccc(-c2nc(Nc3cccc(C)c3)sc2CC(=O)O)cc1	x	-43	x	3	-8
COc1ccc(NC(=S)NC(=O)c2ccc3c(c2)OCCO3)cc1	-1	x	x	1	-2
C[C@@H]1CN([C@H](C)CO)C(=O)c2cc(C#Cc3ccncc3)cnc2O[C@@H]1CN(C)S(=O)(=O)c1ccccc1F	x	60*[16.7 µM]	4	10	-7
Cc1cccc(-c2ccc([C@H]3[C@H]4CN(C(=O)c5cccnc5)CC(=O)N4[C@H]3CO)cc2)c1	x	x	-4	7	36*
CC1(C)Cc2c(ccc3ccccc23)C(=O)N1	-6	80*	33	x	x
O=C1C=C(c2ccc3c(c2)OCO3)C[C@@H](c2ccc(F)cc2)C1	x	-11	8	10	4
COCc1cc(C)nc(OCC(=O)N/N=C/c2ccc(-c3cc([N+](=O)[O-])ccc3C)o2)c1C#N	-9	64*	9	x	x
COc1cccc(N2C(C(C)=O)=NN(c3ccccc3)C2c2ccc(N3CCOCC3)cc2)c1 (centres undefined)	-2	x	8	11	x
O=C(C[C@H]1C[C@@H]2c3cc(NS(=O)(=O)c4ccc(F)cc4)ccc3O[C@@H]2[C@@H](CO)O1)N1CCc2ccccc2C1	x	15[16.7 µM]	50*	-9	-1
CC(C)n1c(SCC(=O)NCc2ccco2)nc2c1c(=O)n(C)c(=O)n2C	-1	x	-3	x	x
CC(C)CN(C(=O)c1cccc(S(=O)(=O)N2CCN(Cc3ccccc3)CC2)c1)C1CCS(=O)(=O)C1 (centres undefined)	0	6	-3	-10	28*
CCN1CCn2c3c(c4cc(Cl)ccc42)CCCC31 (centres undefined)	11	x	1	x	12
O=[N+]([O-])c1ccc(-c2nc(Nc3ccc(O)cc3)c3ccccc3n2)cc1	-1	22	x	-8	1
C[C@H](CO)N1C[C@H](C)[C@@H](CN(C)Cc2ccccc2)Oc2cc(C3=CCCC3)ccc2S1(=O)=O	x	55*[16.7 µM]	1	3	2
Cc1nn(-c2ccccc2Cl)c(Cl)c1/C=C(\C#N)C(N)=O	0	25	x	64*	1
CCCCCC(O)CCCC(=O)O (centres undefined)	x	9	-12	6	-5
CCc1ccc(OCC(=O)NC(=S)Nc2ccc(F)cc2)c(Br)c1	-2	x	-5	59*	x
C[C@@H]1CN([C@@H](C)CO)C(=O)c2cc(C#Cc3ccncc3)cnc2O[C@H]1CN(C)S(=O)(=O)c1ccccc1F	x	28[16.7 µM]	35	-24	-3
Cc1cc(C)nc(NC(N)=NCCc2ccccc2)n1	0	-118	0	x	-1
O=C1Nc2ccc(Br)cc2/C1=N\N=C\C1=C(N2CCOCC2)C(=C/c2ccccc2)/CC1	-1	11	-1	-16	6
O=C(NCc1cccnc1)/C(=C\c1ccc(-c2ccc(Cl)c(Cl)c2)o1)S(=O)(=O)c1ccccc1	0	i	59*	-12	0
c1coc(C2Nc3ccccc3C3OCCC23)c1 (centres undefined)	-1	-117	3	x	x
NC(N)=N/N=C(\N=Nc1ccccc1)c1ccc(Cl)cc1	19	-24	x	213	35*
O=C(N[C@@H]1CC[C@@H](CCNS(=O)(=O)c2ccc(Cl)cc2)O[C@H]1CO)c1ccccn1	x	-2[16.7 µM]	-17	10	-2
O=C(c1ccc(Cl)c(S(=O)(=O)N2CCCCCC2)c1)N1CCCCC1	-1	-3	x	-10	-1
Cc1nc2c(o1)C(=O)c1ccccc1C2=Nc1ccccc1	x	79*	x	14	-1
